# According to PubChem BioAssay (NCI):
# The panel holds about 83,000 compounds, 20% with a hit somewhere; the sample as a whole holds those more often.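 Growth was measured after 48 h exposure to one concentration of compound in 96-well plates. Values under 10 count as active.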 Unmarked numbers belong to inactive results. Active and inactive are the calls of the source.
# Tests used:
# Test in all cases: NCI-60 one-dose screen, 48 h (100 = growth as untreated, 0 = no growth, -100 = all killed)
# Details in all cases: 10 µM unless noted
# DU-145 prostate = tested on: DU-145 prostate
# K-562 leukemia = tested on: K-562 leukemia
# MALME-3M melanoma = tested on: MALME-3M melanoma
# MDA-MB-231 breast = tested on: MDA-MB-231 breast
# RXF 393 renal = tested on: RXF 393 renal
# SF-268 CNS = tested on: SF-268 CNS
# SF-295 CNS = tested on: SF-295 CNS
# SF-539 CNS = tested on: SF-539 CNS
# M14 melanoma = tested on: M14 melanoma
# UACC-257 melanoma = tested on: UACC-257 melanoma
SMILES,growth (DU-145 prostate),growth (K-562 leukemia),growth (MALME-3M melanoma),growth (MDA-MB-231 breast),growth (RXF 393 renal),growth (SF-268 CNS),growth (SF-295 CNS),growth (SF-539 CNS),growth (M14 melanoma),growth (UACC-257 melanoma)
Cc1nn(-c2ccccc2)c2nc(N)c(C3=NCCO3)nc12,114%,102%,88.6%,87%,108%,111%,90.8%,99.6%,105%,–
O=[N+]([O-])c1ccc(NS(=O)(=O)c2ccc(Cl)c(Cl)c2)cc1,94%,66.3%,88%,76%,93.2%,97%,50.3%,82.6%,79%,–
COc1cccc(CCN2C(=O)CCC3=C2CCC3=O)c1,114%,106%,100%,78.2%,112%,119%,97.6%,97.8%,83.8%,–
CC(NC(N)=S)c1ccccc1 (configuration not stated),115%,94.6%,105%,91.9%,98%,106%,101%,96.1%,104%,–
Cc1ccc(C(NC(=O)c2ccccc2)c2ccc3cccnc3c2O)cc1 (configuration not stated),20.7%,10.1%,19.9%,16.5%,41.8%,8.85% (active),10.3%,7.53% (active),-22.9% (active),–
CCCCNCCCN(CCCC)CCCNCCCC,114%,102%,104%,90.1%,96.6%,110%,94.4%,103%,94.2%,–
N=C1c2nc3n(c2C(=O)c2nc4n(c21)CCCCC4)CCCCC3,113%,102%,103%,117%,102%,108%,93.8%,105%,108%,–
COc1c(Br)cc(C(c2cc(Br)c(OC)c(Br)c2)c2ccccc2C(=O)O)cc1Br,111%,89.6%,91.3%,102%,107%,98.8%,96%,92.2%,95.4%,–
CN1CCN(CCCOc2ccc3ncnc(Nc4ccc(OCc5cccc(F)c5)c(Cl)c4)c3c2)CC1,18.8%,-26.9% (active),-78.6% (active),-78.7% (active),-80.4% (active),-43% (active),-57.4% (active),-88.9% (active),-83.4% (active),–
COc1cc(/C(Cl)=C/C=C/C(=O)c2c(C)[n+]([O-])c3ccc(Cl)cc3[n+]2[O-])cc(OC)c1OC,67.8%,13.3%,65.7%,30.1%,47.9%,-20.1% (active),36.4%,24.3%,43.4%,–
CCN(Cc1cccc(S(=O)(=O)[O-])c1)c1ccc(C(=C2C=CC(=[N+](CC)Cc3cccc(S(=O)(=O)O)c3)C=C2)c2ccccc2S(=O)(=O)O)cc1,107%,90.8%,118%,100%,106%,94.6%,94.5%,97.4%,98.4%,–
O=C(N/N=C/c1cccc(O)c1O)c1ccccc1,33%,15.6%,20.4%,30.6%,29.7%,18.4%,-1.63% (active),6.6% (active),15%,–
CC(=O)c1nn(-c2ccccc2)c(=Nc2ccccc2)cc1C,107%,97.3%,120%,90.2%,102%,114%,86.9%,107%,120%,–
OCCN1CCN(CCCN2c3ccccc3Sc3ccc(C(F)(F)F)cc32)CC1,58.8%,-55.8% (active),-66.6% (active),40.8%,28.2%,41%,-43% (active),33.4%,-80.9% (active),–
Cc1ccc(-c2c3c(N)nc(-c4ccncc4)nc3nc3c2c(C)nn3-c2ccccc2)cc1,32.6%,28.9%,-2.14% (active),21.4%,45.6%,37.8%,95%,11.3%,44.3%,–
O=c1ncc(-c2ccc(C(F)(F)F)cc2)c(NC2CCCCCC2)[nH]1,78.5%,30%,-26.4% (active),79%,76.4%,62.3%,3% (active),91.7%,34.8%,–
Oc1c(N=Nc2nn[nH]n2)ccc2ccccc12,96.6%,97.2%,9.84% (active),60.4%,87.4%,93.8%,65.4%,95.3%,62.1%,–
Cc1c2oc3c(C)ccc(C(=O)OC(C)C4NC(=O)C(C(C)C)N(C)C(=O)CN(C)C(=O)C5CCCN5C(=O)C(C(C)C)NC4=O)c3nc-2c(C(=O)OC(C)C2NC(=O)C(C(C)C)N(C)C(=O)CN(C)C(=O)C3CCCN3C(=O)C(C(C)C)NC2=O)c(N)c1=O (configuration not stated),11.4%,5.53% (active),-37.6% (active),3.61% (active),-78.5% (active),-5.9% (active),-9.17% (active),-11.4% (active),-55.7% (active),–
CCCCOP(=O)(OCCCC)C(C(=O)OCC)C(CC(=O)OCC)C(=O)OCC (configuration not stated),122%,109%,125%,100%,93.4%,109%,101%,91.4%,114%,–
O=Cc1ccccc1C(=O)O,103%,90.5%,103%,109%,125%,96.3%,96.9%,94.8%,101%,–
COc1ccc(/C=C2\CCc3ccccc3C2=O)cc1,98.2%,20.7%,86.1%,87.3%,103%,100%,32.5%,105%,99.2%,–
O=C1/C(=C/c2ccc(F)cc2)Cc2ccccc21,104%,110%,107%,107%,99.6%,110%,90.8%,107%,103%,–

SMILES,growth (DU-145 prostate),growth (K-562 leukemia),growth (MALME-3M melanoma),growth (MDA-MB-231 breast),growth (RXF 393 renal),growth (SF-268 CNS),growth (SF-295 CNS),growth (SF-539 CNS),growth (M14 melanoma),growth (UACC-257 melanoma)
O=C1/C(=C/c2ccccc2Cl)CCc2ccccc21,108%,105%,104%,111%,107%,96.7%,65.3%,106%,104%,–
O=C1/C(=C/c2cccc(Cl)c2)CCc2ccccc21,106%,46.4%,100%,98.9%,110%,99.4%,85.5%,103%,103%,–
CC(NNC(=S)N1CCCCCC1)c1ccc2ccccc2n1 (configuration not stated),36.2%,18.2%,29.1%,41.6%,58.3%,39.7%,-10.9% (active),18.6%,21%,–
CC(C)CNc1nc(N=[N+]=[N-])nc(NCC(C)C)n1,80.1% [100 µM],33.5% [100 µM],72.7% [100 µM],48.5% [100 µM],70.8% [100 µM],63.3% [100 µM],36.5% [100 µM],–,57.7% [100 µM],62.7% [100 µM]
CC(C)OP(=O)(OC(C)C)c1ncc(-c2ccc(C(F)(F)F)cc2)c(NC2CCCCCC2)n1,-81.2% [33.3 µM] (active),-22.1% [33.3 µM] (active),-85% [33.3 µM] (active),-8.63% [33.3 µM] (active),-85.7% [33.3 µM] (active),-90.6% [33.3 µM] (active),-85.6% [33.3 µM] (active),–,-90.2% [33.3 µM] (active),-41.1% [33.3 µM] (active)
Cc1ncc(C(=O)Nc2ccc(CN3CCN(C)CC3)c(C(F)(F)F)c2)cc1C#Cc1cncc2ncccc12,66.9%,-10.7% (active),0.477% (active),21.3%,36.7%,57.7%,82.6%,67%,5.36% (active),–
COc1cc(-c2nc3nc4sc(C)c(C)c4c(=O)n3[nH]2)cc(OC)c1OC,99.7%,47%,59.6%,91.2%,78.9%,95.9%,60.5%,83.4%,78.2%,–
c1cc[n+](Cc2ccnc3ccccc23)cc1,117%,71.3%,114%,98.9%,90.3%,106%,95.9%,89.3%,101%,–
N#Cc1ncc(-c2ccc(C(F)(F)F)cc2)c(NC2CCCCCC2)n1,60.5%,13.6%,-49.2% (active),56.3%,36.6%,39.3%,-29.5% (active),74.4%,22.4%,–
O=C(Nc1ccc(Cl)cc1)Nc1ccccc1CNc1nc(Nc2ccc(OCCN3CCCC3)cc2)ncc1Cl,-42.9% (active),-4.05% (active),-81% (active),-51% (active),-64.6% (active),41.7%,89.2%,77.6%,-76.3% (active),–
O=C1Nc2ccc(Cl)cc2/C1=C/c1cccs1,105%,103%,95.9%,70.6%,94.3%,88.8%,94.3%,85.3%,101%,–
CC(=O)/C(=C/c1ccc(Cl)cc1)C(=O)c1ccccc1,99.6%,61.8%,103%,96.1%,100%,82.8%,60.2%,101%,86%,–
Cn1ccnc1C(=O)/C=C/c1ccc(C(=O)Nc2nc3ccccc3[nH]2)cc1,-13.7% (active),2.24% (active),72.7%,19.3%,2.67% (active),40.2%,64.9%,9.47% (active),71.1%,–
CCOC(=O)Nc1cc(-c2ccc(C)c(NS(C)(=O)=O)c2)nn2c(C)nnc12,43.9%,16.7%,-25% (active),26.5%,-8% (active),41.6%,-21.2% (active),17.2%,19%,–
COc1cc(C(=O)c2cc3c(cc2C)OCO3)cc(OC)c1OC,21.5%,13.7%,50.4%,23.3%,42.9%,43.1%,-50.4% (active),6.27% (active),22.5%,–
CCCCCc1c(C)[nH]c(/C=C2\N=C(c3ccc[nH]3)C=C2Oc2ccccc2)c1C,-68.1% [100 µM] (active),-43.8% [100 µM] (active),-44.7% [100 µM] (active),-94.1% [100 µM] (active),-57.2% [100 µM] (active),-60.8% [100 µM] (active),-57.7% [100 µM] (active),–,-96.7% [100 µM] (active),-66.9% [100 µM] (active)
COc1cc(NC(C)CCCN)c2nc(C)ccc2c1Oc1ccc(F)cc1 (configuration not stated),99.9%,35.9%,71.7%,61.5%,69.3%,80.7%,–,87.5%,62.3%,65.7%
O=c1sc2ncnc3ncn1c32,33.6%,15.2%,73.6%,43.7%,–,82%,38.4%,45.8%,14.5%,88.1%
CCOC(=O)C(C(=O)OCC)C1CCCCC1,107%,104%,96%,108%,107%,99.1%,–,99.4%,102%,96.3%
COC(=O)[C@H](Cc1cn(C)cn1)NC(=O)[C@H](Cc1ccccc1)NC(=O)Nc1cc(C(F)(F)F)cc(C(F)(F)F)c1,-99.7% [100 µM] (active),-60.2% [100 µM] (active),-86.3% [100 µM] (active),-90.8% [100 µM] (active),-84.3% [100 µM] (active),-94.8% [100 µM] (active),–,-94% [100 µM] (active),-90.9% [100 µM] (active),-96.6% [100 µM] (active)
CC(=O)c1ccc(NS(=O)(=O)c2ccc([N+](=O)[O-])cc2)cc1,111%,82.1%,115%,88.9%,104%,104%,–,97.8%,107%,105%
